For three compounds, outcome and AC50 results are on record in PubChem BioAssay (EPA / NIEHS).

Calls of active or inactive are those of the source. How the source made its calls: active means hit-call score of the fitted dose curve at least 0.9, where 1 is the maximum; inactive means score below 0.9.

What all share (conditions): mRNA level, 48 h; actives raise or lower the signal
Read-out in experiment [1]: Lipoprotein lipase (LPL), LPL (gene 4023)
Kind of experiment: LTEA_HepaRG_LPL: Life Technologies and Expression Analysis (LTEA) Assay for Lipoprotein lipase (LPL) using HepaRG (AID 2283515). Put shortly:
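Differentiated HepaRG cells, plated 48 h, then exposed 48 h in serum-free induction medium to 8 concentrations (top 100 uM, half-log steps) in 0.5% DMSO, duplicate. LPL mRNA measured by qRT-PCR, normalized to ACTB, GAPDH and POLR2A.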

Read-out in experiment [2]: MicroRNA 122 (MIR122), gene 406906
Kind of experiment: LTEA_HepaRG_MIR122: Life Technologies and Expression Analysis (LTEA) Assay for MicroRNA 122 (MIR122) using HepaRG (AID 2283516). Further: the transcript read is the microRNA miR-122. In outline:
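Differentiated human HepaRG cells in serum-free induction medium exposed 48 h to 8 half-log concentrations from 100 uM in 0.5% DMSO, duplicate. MIR122 quantified by Fluidigm TaqMan qRT-PCR, normalised to ACTB, GAPDH, POLR2A; fold change fitted bidirectionally versus DMSO.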

Read-out in experiment [3]: matrix metalloproteinase-10 (MMP10), MMP10 (gene 4319)
Kind of experiment: LTEA_HepaRG_MMP10: Life Technologies and Expression Analysis (LTEA) Assay for matrix metalloproteinase-10 (MMP10) using HepaRG (AID 2283517). In outline: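 Differentiated HepaRG cells in serum-free induction medium exposed 48 h in duplicate to 8-point half-log series up to 100 uM in 0.5% DMSO. mRNA quantified by qRT-PCR, normalised to ACTB, GAPDH, POLR2A; bidirectional fit versus DMSO.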

Read-out in experiment [4]: MYC, MYC (gene 4609)
Kind of experiment: LTEA_HepaRG_MYC: Life Technologies and Expression Analysis (LTEA) Assay for MYC using HepaRG (AID 2283518). In outline:
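Differentiated human HepaRG cells, plated 48 h then switched to serum-free induction medium, were exposed in duplicate for 48 h to 8-point half-log series up to 100 uM in 0.5% DMSO. MYC mRNA measured by qRT-PCR, normalized to ACTB/GAPDH/POLR2A.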

Read-out in experiment [5]: matrix metalloproteinase-3 (MMP3), MMP3 (gene 4314)
In words: LTEA_HepaRG_MMP3: Life Technologies and Expression Analysis (LTEA) Assay for matrix metalloproteinase-3 (MMP3) using HepaRG (AID 2283519). Put shortly: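 HepaRG cells (~100,000/well) in serum-free induction medium were dosed in duplicate for 48 h with an 8-point half-log series from 100 uM, 0.5% DMSO. MMP3 mRNA was quantified by Fluidigm TaqMan qRT-PCR, normalized to three housekeeping genes.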

Read-out in experiment [6]: Paternally Expressed 10 (PEG10), PEG10 (gene 23089)
Kind of experiment: LTEA_HepaRG_PEG10: Life Technologies and Expression Analysis (LTEA) Assay for Paternally Expressed 10 (PEG10) using HepaRG (AID 2283520). Put shortly:
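Differentiated HepaRG cells exposed 48 h in serum-free induction medium to eight half-log concentrations topping at 100 uM, 0.5% DMSO, in duplicate. PEG10 mRNA quantified by TaqMan qRT-PCR, normalized to ACTB, GAPDH and POLR2A; bidirectional fit versus DMSO.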

Read-out in experiment [7]: Nuclear factor NF-kappa-B p105 subunit (Homo sapiens) (UniProt P19838)
In words: LTEA_HepaRG_NFKB1: Life Technologies and Expression Analysis (LTEA) Assay for Nuclear Factor Kappa B Subunit 1 (NFKB1) using HepaRG (AID 2283521).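 On outcome: TaqMan qRT-PCR transcript normalised to ACTB GAPDH and POLR2A housekeeping genes.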 In outline:
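Differentiated human HepaRG cells in serum-free induction medium with 0.5% DMSO were exposed for 48 h to eight half-log concentrations, top 100 uM, in duplicate. NFKB1 mRNA measured by Fluidigm TaqMan qRT-PCR, normalised to ACTB, GAPDH and POLR2A; bidirectional fit versus DMSO.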

Read-out in experiment [8]: Protein phosphatase 2A (PPP2R4), PTPA (gene 5524)
In words: LTEA_HepaRG_PPP2R4: Life Technologies and Expression Analysis (LTEA) Assay for Protein phosphatase 2A (PPP2R4) using HepaRG (AID 2283522). Put shortly: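 Differentiated human HepaRG cells in serum-free induction medium were exposed 48 h to 8 concentrations (top 100 µM, half-log steps, duplicate) in 0.5% DMSO. PPP2R4 mRNA was measured by TaqMan qRT-PCR, normalised to ACTB, GAPDH and POLR2A, and fitted bidirectionally versus DMSO.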

Read-out in experiment [9]: Phosphatase and tensin (PTEN), PTEN (gene 5728)
Kind of experiment: LTEA_HepaRG_PTEN: Life Technologies and Expression Analysis (LTEA) Assay for Phosphatase and tensin (PTEN) using HepaRG (AID 2283523). In outline: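 HepaRG cells, 48 h after plating, exposed in duplicate for 48 h in serum-free induction medium to 8 half-log concentrations up to 100 uM (0.5% DMSO). PTEN mRNA by qRT-PCR, normalized to ACTB, GAPDH, POLR2A; bidirectional fit versus DMSO.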

Read-out in experiment [10]: solute carrier (SLC22A1), SLC22A1 (gene 6580)
Kind of experiment: LTEA_HepaRG_SLC22A1: Life Technologies and Expression Analysis (LTEA) Assay for solute carrier (SLC22A1) using HepaRG (AID 2283524). Put shortly: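 Differentiated human HepaRG cells in serum-free induction medium, exposed 48 h in duplicate to 8-point half-log series from 100 µM top in 0.5% DMSO. SLC22A1 mRNA by TaqMan qRT-PCR normalized to ACTB, GAPDH, POLR2A; bidirectional fit versus DMSO.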

Read-out in experiment [11]: Pyruvate Dehydrogenase Kinase 4 (PDK4), PDK4 (gene 5166)
Kind of experiment: LTEA_HepaRG_PDK4: Life Technologies and Expression Analysis (LTEA) Assay for Pyruvate Dehydrogenase Kinase 4 (PDK4) using HepaRG (AID 2283525). Put shortly:
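HepaRG cells plated 48 h, then switched to serum-free induction medium and exposed in duplicate for 48 h to 8 half-log concentrations from 100 uM in 0.5% DMSO. PDK4 mRNA measured by qRT-PCR, normalized to ACTB, GAPDH and POLR2A; bidirectional fit versus DMSO.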

Read-out in experiment [12]: NAD(P)H dehydrogenase [quinone] 1 (NQO1), NQO1 (gene 1728)
Kind of experiment: LTEA_HepaRG_NQO1: Life Technologies and Expression Analysis (LTEA) Assay for NAD(P)H dehydrogenase [quinone] 1 (NQO1) using HepaRG (AID 2283526). Put shortly: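 Differentiated human HepaRG cells in serum-free induction medium, dosed in duplicate for 48 h at 8 half-log concentrations up to 100 uM in 0.5% DMSO. NQO1 mRNA by qRT-PCR normalized to ACTB, GAPDH, POLR2A; bidirectional fit versus DMSO baseline.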

Read-out in experiment [13]: Nuclear factor erythroid 2-related factor 2 (Homo sapiens) (UniProt Q16236)
In words: LTEA_HepaRG_NFE2L2: Life Technologies and Expression Analysis (LTEA) Assay for Nuclear factor erythroid 2-related factor 2 (NFE2L2) Transcription Factor using HepaRG (AID 2283527).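 On outcome: TaqMan qRT-PCR transcript level normalised to ACTB GAPDH and POLR2A housekeeping genes.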 In outline: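 Differentiated human HepaRG cells, serum-free induction medium, exposed 48 h in duplicate to eight half-log concentrations up to 100 uM in 0.5% DMSO. NFE2L2 mRNA by Fluidigm TaqMan qRT-PCR, normalised to ACTB, GAPDH, POLR2A; bidirectional change versus DMSO.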

Read-out in experiment [14]: succinate dehydrogenase complex iron sulfur subunit B (SDHB), SDHB (gene 6390)
Kind of experiment: LTEA_HepaRG_SDHB: Life Technologies and Expression Analysis (LTEA) Assay for succinate dehydrogenase complex iron sulfur subunit B (SDHB) using HepaRG (AID 2283528). In outline: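 HepaRG cells (~100,000/well, plated 48 h) exposed in duplicate for 48 h in serum-free induction medium to 8-point half-log series from 100 uM in 0.5% DMSO; mRNA by qRT-PCR normalised to ACTB, GAPDH, POLR2A; bidirectional fit versus DMSO.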

Read-out in experiment [15]: Signal transducer and activator of transcription 3 (Homo sapiens) (UniProt P40763)
In words: LTEA_HepaRG_STAT3: Life Technologies and Expression Analysis (LTEA) Assay for Signal transducer and activator of transcription (STAT3) using HepaRG (AID 2283529). Put shortly:
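Differentiated HepaRG cells, serum-free induction medium, dosed 48 h in duplicate, 8 half-log concentrations from 100 uM in 0.5% DMSO. STAT3 mRNA by qRT-PCR, normalised to ACTB, GAPDH, POLR2A; bidirectional fit versus DMSO.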

Read-out in experiment [16]: solute carrier (SLCO1B1), SLCO1B1 (gene 10599)
In words: LTEA_HepaRG_SLCO1B1: Life Technologies and Expression Analysis (LTEA) Assay for solute carrier (SLCO1B1) using HepaRG (AID 2283530). Put shortly: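 Differentiated human HepaRG cells, plated 48 h, switched to serum-free induction medium and exposed in duplicate for 48 h to 8 half-log concentrations (top 100 uM) in 0.5% DMSO. SLCO1B1 mRNA by TaqMan qRT-PCR, normalized to ACTB/GAPDH/POLR2A.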

Read-out in experiment [17]: sulfotransferase 2A1 (SULT2A1), SULT2A1 (gene 6822)
Kind of experiment: LTEA_HepaRG_SULT2A1: Life Technologies and Expression Analysis (LTEA) Assay for sulfotransferase 2A1 (SULT2A1) using HepaRG (AID 2283531). In outline:
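Differentiated human HepaRG cells in serum-free induction medium were exposed for 48 h to eight half-log concentrations (top 100 uM, 0.5% DMSO). SULT2A1 mRNA was measured by qRT-PCR, normalized to ACTB, GAPDH and POLR2A, and fitted bidirectionally against DMSO.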

Read-out in experiment [18]: Transforming Growth Factor (TGFA), TGFA (gene 7039)
In words: LTEA_HepaRG_TGFA: Life Technologies and Expression Analysis (LTEA) Assay for Transforming Growth Factor (TGFA) using HepaRG (AID 2283532). In outline: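 Differentiated HepaRG cells exposed 48 hours in serum-free induction medium, 0.5% DMSO vehicle, 8-point half-log series from 100 uM, in duplicate. TGFA mRNA by TaqMan qRT-PCR, normalised to ACTB, GAPDH, POLR2A; bidirectional fit versus DMSO.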

Read-out in experiment [19]: Transforming Growth Factor (TGFB1), TGFB1 (gene 7040)
In words: LTEA_HepaRG_TGFB1: Life Technologies and Expression Analysis (LTEA) Assay for Transforming Growth Factor (TGFB1) Transporter using HepaRG (AID 2283533). In outline: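 Differentiated human HepaRG cells in serum-free induction medium were exposed in duplicate for 48 h to eight concentrations (top 100 uM, half-log steps, 0.5% DMSO). TGFB1 mRNA was quantified by qRT-PCR, normalized to ACTB, GAPDH, POLR2A, and fitted bidirectionally against DMSO.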

Read-out in experiment [20]: TIMP1, TIMP1 (gene 7076)
In words: LTEA_HepaRG_TIMP1: Life Technologies and Expression Analysis (LTEA) Assay for TIMP1 using HepaRG (AID 2283534).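 On outcome: TaqMan qRT-PCR signal normalized to ACTB GAPDH and POLR2A housekeeping genes.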 In outline:
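Differentiated human HepaRG cells in serum-free induction medium were exposed 48 h to chemicals (8 half-log concentrations, top 100 uM, 0.5% DMSO). TIMP1 mRNA was quantified by TaqMan qRT-PCR, normalized to ACTB/GAPDH/POLR2A; bidirectional fit versus DMSO.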

Signal transducer and activator of transcription 3 (Homo sapiens), sequence (P40763 whole entry, looked up): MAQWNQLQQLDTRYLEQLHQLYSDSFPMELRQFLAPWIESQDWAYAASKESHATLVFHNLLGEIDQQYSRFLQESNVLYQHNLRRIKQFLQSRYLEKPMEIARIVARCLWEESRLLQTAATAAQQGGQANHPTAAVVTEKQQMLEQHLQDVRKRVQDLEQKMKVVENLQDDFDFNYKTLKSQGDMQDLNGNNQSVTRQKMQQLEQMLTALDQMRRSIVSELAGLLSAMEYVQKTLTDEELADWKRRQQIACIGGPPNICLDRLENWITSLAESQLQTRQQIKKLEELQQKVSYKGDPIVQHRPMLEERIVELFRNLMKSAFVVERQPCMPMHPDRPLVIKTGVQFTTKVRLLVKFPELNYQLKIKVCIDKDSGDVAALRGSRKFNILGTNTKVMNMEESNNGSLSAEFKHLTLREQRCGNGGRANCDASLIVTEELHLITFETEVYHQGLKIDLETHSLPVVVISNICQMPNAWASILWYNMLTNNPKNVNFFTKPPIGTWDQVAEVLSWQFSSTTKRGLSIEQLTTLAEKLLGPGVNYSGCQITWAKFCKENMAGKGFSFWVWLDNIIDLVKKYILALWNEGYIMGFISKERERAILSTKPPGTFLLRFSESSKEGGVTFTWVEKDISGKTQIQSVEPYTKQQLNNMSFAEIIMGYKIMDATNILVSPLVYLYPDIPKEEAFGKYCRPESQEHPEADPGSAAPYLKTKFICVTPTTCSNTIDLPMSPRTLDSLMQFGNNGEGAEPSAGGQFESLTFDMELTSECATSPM
Nuclear factor erythroid 2-related factor 2 (Homo sapiens), sequence (Q16236 whole entry, looked up): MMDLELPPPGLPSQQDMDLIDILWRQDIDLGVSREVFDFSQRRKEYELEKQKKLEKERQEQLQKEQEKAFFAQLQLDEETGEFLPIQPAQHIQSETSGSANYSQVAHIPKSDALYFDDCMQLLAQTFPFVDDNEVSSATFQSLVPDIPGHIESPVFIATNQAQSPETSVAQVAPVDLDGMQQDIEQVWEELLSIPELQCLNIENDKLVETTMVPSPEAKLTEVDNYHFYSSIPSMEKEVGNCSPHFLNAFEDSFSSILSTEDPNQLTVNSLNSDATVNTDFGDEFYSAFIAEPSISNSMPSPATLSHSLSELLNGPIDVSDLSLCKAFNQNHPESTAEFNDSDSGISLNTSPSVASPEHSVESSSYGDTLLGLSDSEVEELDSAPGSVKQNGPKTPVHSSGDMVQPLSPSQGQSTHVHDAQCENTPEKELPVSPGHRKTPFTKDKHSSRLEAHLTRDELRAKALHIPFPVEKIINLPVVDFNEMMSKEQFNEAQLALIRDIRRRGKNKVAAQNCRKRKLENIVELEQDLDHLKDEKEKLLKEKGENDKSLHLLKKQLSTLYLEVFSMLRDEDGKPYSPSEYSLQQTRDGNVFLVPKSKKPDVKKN
Nuclear factor NF-kappa-B p105 subunit (Homo sapiens), sequence (P19838 whole entry, looked up): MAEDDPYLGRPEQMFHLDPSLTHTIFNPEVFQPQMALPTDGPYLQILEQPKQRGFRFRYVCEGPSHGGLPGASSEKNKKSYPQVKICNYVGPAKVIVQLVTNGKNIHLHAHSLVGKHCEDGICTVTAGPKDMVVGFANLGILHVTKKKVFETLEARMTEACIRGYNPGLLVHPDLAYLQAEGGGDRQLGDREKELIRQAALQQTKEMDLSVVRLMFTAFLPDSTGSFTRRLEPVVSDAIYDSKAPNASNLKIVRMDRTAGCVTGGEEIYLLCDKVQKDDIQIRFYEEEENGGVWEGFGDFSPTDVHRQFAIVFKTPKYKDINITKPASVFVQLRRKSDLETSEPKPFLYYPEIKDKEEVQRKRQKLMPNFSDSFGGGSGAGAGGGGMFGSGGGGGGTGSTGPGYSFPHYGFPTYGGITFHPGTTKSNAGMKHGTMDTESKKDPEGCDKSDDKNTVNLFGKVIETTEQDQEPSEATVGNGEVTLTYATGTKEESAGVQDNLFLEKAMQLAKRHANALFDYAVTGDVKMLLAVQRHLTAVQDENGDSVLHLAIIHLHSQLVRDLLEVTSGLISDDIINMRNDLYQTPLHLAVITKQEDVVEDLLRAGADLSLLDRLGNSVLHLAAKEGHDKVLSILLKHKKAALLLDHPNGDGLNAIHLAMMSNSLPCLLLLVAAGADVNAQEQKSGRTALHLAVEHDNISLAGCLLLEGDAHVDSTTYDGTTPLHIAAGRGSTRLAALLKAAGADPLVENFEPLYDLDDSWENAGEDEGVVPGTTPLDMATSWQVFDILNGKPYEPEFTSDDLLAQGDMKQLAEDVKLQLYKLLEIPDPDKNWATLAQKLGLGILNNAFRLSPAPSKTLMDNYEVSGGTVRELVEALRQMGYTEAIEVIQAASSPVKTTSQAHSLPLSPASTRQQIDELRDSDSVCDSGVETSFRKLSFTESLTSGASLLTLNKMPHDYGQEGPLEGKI

Turning to `O=C(O)COc1nc(Cl)c(Cl)cc1Cl`, the compound was classed as inactive in [1], in experiment [2], in experiment [3], in experiment [4], in experiment [5] and in experiment [7]. Also, the compound was called inactive in experiment [8], in [9], in experiment [10], in experiment [12], in experiment [13] and in [14]. For the same compound, the compound was called inactive in experiment [15], in [16], in experiment [17], in [18], in experiment [19] and in experiment [20]. Further, the AC50 in experiment [6] was 3.29 µM (active); in experiment [11] it was 51 µM (active).

As for `CC(C)(C)c1ccc(CSc2cnn(C(C)(C)C)c(=O)c2Cl)cc1`, the AC50 was 2.25 µM (active) in experiment [1]; 22.8 µM (active) in experiment [2]; 18.1 µM (active) in experiment [3]; 2.84 µM (active) in experiment [4]; 1.01 µM (active) in experiment [6]; 1.84 µM (active) in experiment [8]. For the same compound, the half-maximal activity concentration (AC50) is 2.71 µM (active) in experiment [10]; 9.92 µM (active) in experiment [11]; 26.7 µM (active) in [13]; 1.54 µM (active) in experiment [14]; 2.34 µM (active) in experiment [16]; 22.7 µM (active) in [17]. Moreover, the results for the half-maximal activity concentration (AC50) in experiment [18] and in experiment [20] were 2.96 µM (active) and 26.9 µM (active), respectively. Moreover, the outcome in [5], in experiment [9], in experiment [12], in experiment [15] and in experiment [19] was inactive.

Consider `N#Cc1cc(Br)c(O)c(Br)c1`, for which the outcome in [1], in experiment [3], in experiment [4] and in experiment [18] was inactive. Moreover, the AC50 was 14.2 µM (active) in experiment [2]; 2.69 µM (active) in [5]; 10.5 µM (active) in experiment [6]; 5.8 µM (active) in [7]; 10.7 µM (active) in experiment [8]; 26.1 µM (active) in experiment [9]. The AC50 in experiment [10] was 16.2 µM (active); in [11] it was 9.64 µM (active); in [12] it was 11.9 µM (active); in experiment [13], 10.3 µM (active); in [14], 7.28 µM (active); in [15], 3.27 µM (active). For the same compound, the AC50 in experiment [16] was 17.8 µM (active); in [17], 25.7 µM (active); in [19] it was 14.2 µM (active); in experiment [20] it was 10.2 µM (active).
